From PubChem
In the library only some 1.4% were active in any assay of this set; here they are far more common.
USP1-UAF1 inh: Inhibitors of USP1/UAF1: Primary Screen; Ubiquitin carboxyl-terminal hydrolase 1 (Homo sapiens), O94782; recombinant USP1/UAF1, Ub-Rhodamine cleavage fluorescence; Potency, µM (highest dose often 57.1 µM), most hits filed as inhibitors; 390,000 compounds, 0.23% hits; AID 743255, 2014; note: nearly all actives have a fitted effect of over 60% in size
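In this screen, compounds sit with the deubiquitinase complex (1nM) for 15 min at room temperature before Ub-Rho is added at 150nM final. Fluorescence rise is then followed for 6 reads every 60 seconds.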
EPAC1 antagonist: qHTS for Antagonist of cAMP-regulated guanine nucleotide exchange factor 3 (EPAC1): primary screen. EPAC1 GEF assay, Rap1b-BODIPY-GDP exchange fluorescence. Potency, µM (top dose mostly 115 µM), actives largely listed as inhibitors. AID 720709, 2013. Rap guanine nucleotide exchange factor 3 (Homo sapiens), O95398. 360,000 compounds, 0.14% hits; note: nearly all actives have a fitted effect of over 50% in size
EPAC2 ag: qHTS for Agonist of cAMP-regulated guanine nucleotide exchange factor 4 (EPAC2): primary screen | EPAC2 activation, biochemical qHTS; response scale: 100% = 6.5 mM cAMP response | Potency, µM (top dose mostly 154 µM), usual class: activators | 360,000 compounds, 0.079% hits | Rap guanine nucleotide exchange factor 4 (Homo sapiens), Q8WZA2; note: nearly all actives have a fitted effect of over 50% in size
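Setup: EPAC2 100 nM, labeled Rap1B complex 250 nM, free GDP 50 uM. Compound titrations pinned in, brief spin, 5 min room temperature incubation. Kinetic fluorescence read over 30 min, normalized to 6.5 mM cAMP.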
BRCA1 expr act: qHTS Assay to Identify Small Molecule Activators of BRCA1 Expression. MCF7-BRCA1-FFLuc reporter, luminescence, 48 h; response scale: scaled: vehicle 0%, 10 µM genistein 100%. Potency, µM (top dose mostly 46.1 µM), hits mostly activators. 380,000 compounds, 1.1% hits. AID 624202, 2012; note: nearly all actives have a fitted effect of over 80% in size
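MCF7-BRCA1-FFLuc, 2000 cells/well; 2 h attach, 37 °C/5% CO2; compound 48 h; luciferase substrate 15 min; luminescence end-point. Norm. to genistein 10 microM max activation and DMSO; concentration-response curves fitted.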
EPAC2 antagonist: qHTS for Antagonist of cAMP-regulated guanine nucleotide exchange factor 2 (EPAC2): primary screen. Potency, µM (titrated, usually from 114 µM), hits mostly inhibitors. EPAC2 GEF exchange of Rap1B-BODIPY-GDP, fluorescence. 360,000 compounds, 0.18% hits. Rap guanine nucleotide exchange factor 4 (Homo sapiens), Q8WZA2; note: nearly all actives have a fitted effect of over 45% in size
EPAC1 ag: qHTS for Agonist of cAMP-regulated guanine nucleotide exchange factor 3 (EPAC1): primary screen. Rap guanine nucleotide exchange factor 3 (Homo sapiens), O95398. EPAC1 agonist qHTS, biochemical assay; response scale: 100% = response to 6.5 mM cAMP. Potency, µM (top dose mostly 154 µM), actives largely listed as activators. 360,000 compounds, 0.073% hits. AID 720707, 2013; note: nearly all actives have a fitted effect of over 60% in size
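Nucleotide exchange by EPAC1 (100 nM) on Rap1B–BODIPY-GDP (250 nM) in the presence of 50 uM GDP is tracked fluorescently at 480/540 nm over 30 min. Signals are normalized to a 6.5 mM cAMP control.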
Of the large screens only hits and unclear results are named; the others gave an inactive call. Calls come from the whole dose curve; as a rule, active = well fitted curve in the direction sought with a large enough effect; inconclusive = small, poorly fitted or top-dose-only effect, or another doubt; inactive = no such curve, though single readings can be large; an effect the other way counts as inactive or inconclusive.

O=C(CSc1ncccn1)Nc1ccc2c(c1)CCC2	BRCA1 expr act 8.9µM
O=c1cc(-c2ccc(O)cc2)oc2c(O)c(O)c(O)c(O)c12	USP1-UAF1 inh 10µM, EPAC1 antagonist 6.31µM
N#Cc1c(NC(=O)C2CC=CCC2C(=O)O)sc2c1CCCCCC2 (stereo not given)	EPAC1 antagonist 79.4µM
COc1ccc(-c2noc(-c3cccnc3)n2)cc1OC	BRCA1 expr act 7.94µM
O=C(CNC(=O)c1ccc(Cl)cc1)OCCCOC(=O)CNC(=O)c1ccc(Cl)cc1	none
CCSc1nnc(NC(=O)C2CCN(C(=O)c3ccco3)CC2)s1	none (no result: USP1-UAF1 inh, EPAC1 antagonist, EPAC2 ag, EPAC2 antagonist, EPAC1 ag)
C#CCCc1cscc1/C=[N+](\[O-])c1ccc(C(=O)OCC)cc1	BRCA1 expr act 6.3µM
Nc1ncc(Br)cc1S(=O)(=O)Nc1cc(C(F)(F)F)cc(C(F)(F)F)c1	EPAC1 antagonist inconclusive, EPAC2 antagonist 16µM
CCCN(C)C1CN(Cc2cn(Cc3ccc(F)cc3)nn2)S(=O)(=O)C1 (stereo not given)	none (no result: USP1-UAF1 inh)
Cc1nn(CC(C)C)c(Cl)c1C(=O)N(C)CC(=O)Nc1ccc(Cl)cc1	none
N/C(=N\OC(=O)/C=C/c1ccccc1)c1cccnc1	BRCA1 expr act 10µM
O=c1[nH]cnc2sc(-c3ccccc3)cc12	BRCA1 expr act 13µM
CCOC(=O)CN1C(=O)C(CC)Oc2ccccc21 (stereo not given)	none
O=c1[nH]c2ccc(NCc3ccc(-c4ccccc4F)o3)cc2[nH]1	none (no result: EPAC1 antagonist, EPAC2 ag, BRCA1 expr act, EPAC2 antagonist, EPAC1 ag)
Cc1nn(CCC(=O)O)c2nc(-c3cccnc3)cc(C(F)(F)F)c12	none
COc1cc(Cl)c(NC2=CC(=O)C(=O)c3ccccc32)c(OC)c1	USP1-UAF1 inh 28µM
N/C(=N\OC(=O)c1cccc(Br)c1)c1ccncc1	BRCA1 expr act 14.1µM
O=C(/C=C/c1ccc([N+](=O)[O-])cc1)Nc1cccc(C(=O)Nc2ccccc2C(=O)O)c1	USP1-UAF1 inh inconclusive, EPAC1 antagonist 28µM
Cc1nn(-c2ccc(N3CCCCC3)nn2)c(C)c1CCC(=O)Nc1ccc(F)cc1	none
COc1cc(/C=C(\C#N)C(=O)c2ccc(O)c(O)c2)cc(I)c1O	USP1-UAF1 inh 25µM, EPAC1 antagonist inconclusive, EPAC2 antagonist inconclusive
CCC1(c2ccccc2)NC(=O)N(CC(=O)Nc2ccc(OC)nc2)C1=O (stereo not given)	USP1-UAF1 inh inconclusive, EPAC2 ag inconclusive, EPAC1 ag 100µM
O=[N+]([O-])c1ccc(C=NNc2ccccc2)cc1	none
O=C(Nc1cccc(Cl)c1)c1ccncc1	none
Cc1ccc(-n2c(O)c(C=Nc3ccccc3-c3n[nH]c(=S)[nH]c3=O)c3ccccc3c2=O)c(C)c1	none
O=[N+]([O-])c1cccc(-c2ccc(C(=S)N3CCOCC3)o2)c1	BRCA1 expr act 4.5µM
CCN(C)C1CN(Cc2cn(Cc3ccc(OC)cc3)nn2)S(=O)(=O)C1 (stereo not given)	none (no result: USP1-UAF1 inh)
Cc1ncoc1C(=O)NC1CCCc2c1cnn2-c1ccc(C(C)(C)C)cc1 (stereo not given)	none
O=C(NC1=NCCS1)c1ccc(Cl)cc1	BRCA1 expr act 7.9µM
CC(=O)N/N=C\c1cccc(OC/C=C/c2ccccc2)c1	none
